Here are results for 8 molecules from PubChem BioAssay.

For some assays here: Measured potencies and affinities stand elsewhere. The source made the active and inactive calls.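 Rule for the calls, unless noted: active = calcium signal cut by more than 3 SD below the full-agonist control yet still positive, in both repeats and the earlier primary screen; inactive = the rest.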

Assay [1] concerns TRPC4 beta (transient receptor potential cation channel C4), mouse. Nature of the assay: TRPC4 cation channel opening, retest – cell-based, Fluo4 calcium, HEK293 TRPC4beta/mu-opioid, duplicates, 10 µM, confirmation (AID 2426;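 active = fluorescence ratio normalized to control raised more than 50% in primary screen plus both repeat runs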;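 for activation: percent rise of integrated ratio over buffer wells lacking compound which define 0%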). The following applies: Fluo4 calcium fluorescence, at 10 µM; stronger effect = higher value.
Assay [2] deals with transient receptor potential cation channel C4 beta (TRPC4), mouse. Description: TRPC4 cation channel opening, second retest – cell-based, second round, Fluo4, HEK293 TRPC4beta/mu-opioid, 1 µM, confirmation (AID 2461;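 active = primary screen active and over 50% activation in each of two duplicate runs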;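 for activation: 0% = wells without test compound as baseline of integrated fluorescence ratio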). The following applies: Fluo4 calcium fluorescence, at 1 µM; stronger effect = higher value.
In assay [3] the test system is TRPC4 (transient receptor potential cation channel C4 beta), mouse. Description: potentiation of DAMGO EC20 TRPC4 response – cell-based, second round, Fluo-4, HEK293 TRPC4beta/mu-opioid, 1 µM, confirmation (AID 2554;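 active = primary screen hit whose fluorescence ratio, in both repeats, exceeds the weak agonist control mean by 3 SD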). Particulars: DAMGO EC20, Fluo-4 calcium flux, at 1 µM; stronger effect = higher value.
The subject of assay [4] is TRPC4 beta (transient receptor potential cation channel C4), mouse. Description: potentiation of DAMGO EC20 TRPC4 response – cell-based, Fluo-4, HEK293 TRPC4beta/mu-opioid, confirmation (AID 2555;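 active = primary screen hit whose calcium fluorescence ratio, in both repeats, exceeds the weak agonist control mean by 3 SD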). Particulars: DAMGO EC20, Fluo-4 calcium flux, at 10 µM; stronger effect = higher value. (Calcium assays in cells follow changes in intracellular calcium, usually with a dye or a luminescent sensor.)

Assay [5] has as its target Short transient receptor potential channel 4 (Mus musculus) (UniProt Q9QUQ5). Nature of the assay: blockers of DAMGO-evoked TRPC4 calcium flux – cell-based, Fluo4, HEK293 TRPC4beta/mu-opioid, confirmation (AID 2636). The following applies: at 10 µM; stronger effect = higher value.
Assay [6] has the same target. Description: blockers of DAMGO-evoked TRPC4 calcium flux – cell-based, second round, Fluo4, HEK293 TRPC4beta/mu-opioid, 1 µM, confirmation (AID 2637;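 active = calcium signal ratio cut to more than 3 SD under the fully stimulated control mean yet still positive, in both repeats and the primary screen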). The following applies: at 1 µM; stronger effect = higher value.
For assay [7] the target is unchanged. Nature of the assay: calcium entry via TRPC4 opening agents – cell-based, HEK293 TRPC4/mu-opioid, Fluo-4 calcium, dose response (AID 434937;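 active = primary screen activator hit with a dose response curve and TRPC4 channel activation at any tested dose; inactive = no activation, no dose response, or not a primary hit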).
The target is the same in assay [8]. Description: block of DAMGO-driven TRPC4 calcium entry – cell-based, HEK293 TRPC4/mu-opioid, Fluo-4 calcium, dose response (AID 434942;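 active = primary screen inhibitor hit that blocks the TRPC4 channel at some tested dose, yielding a dose curve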).
Assay [9] has as its target Short transient receptor potential channel 6 (Mus musculus) (UniProt Q61143). Description: TRPC6 blockade by TRPC4 inhibitor hits – cell-based, HEK293, membrane potential dye, duplicate, selectivity assay for TRPC4 inhibitor project, confirmation (AID 434948;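 active = active in primary screen and both duplicates, each dropping signal beyond three positive-control SD with fluorescence still positive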). The following applies: HEK293 TRPC6, membrane potential dye fluorescence, at 10 µM, stimulated with maximal-effect acetylcholine; stronger effect = higher value.

The target is the same in assay [10]. Nature of the assay: TRPC6 opening by TRPC4 activator hits – cell-based, HEK293, membrane potential dye, duplicate, selectivity assay for TRPC4 activator project, confirmation (AID 434950;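 active = membrane potential signal rise above negative control mean plus 3 SD in both duplicates, also active in the earlier TRPC4 screen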;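 for activation: 0% = buffer only wells and 100% = acetylcholine maximal-effect wells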). Particulars: HEK293 TRPC6, membrane potential fluorescence, at 10 µM; activation: stronger effect = higher value; outcome: activation.
The target is the same in assay [11]. Description: positive modulators of mouse TRPC6 channel – HEK293 cells, membrane potential dye, duplicate, selectivity assay for TRPC4 potentiator project, confirmation (AID 434952;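 active = compound raising the membrane signal above positive-control mean plus 3 SD in both repeats, and a primary screen hit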). Particulars: HEK293 TRPC6, membrane potential dye fluorescence, at 10 µM, maximal acetylcholine added after compound; stronger effect = higher value.
The target of assay [12] is Short transient receptor potential channel 4 (Mus musculus) (UniProt Q9QUQ5). Description: calcium flux activators in TRPC4/5HT1a cells, counter-screen for TRPC4 activator project, cell-based, second counter screen, HEK293 TRPC4/5HT1a, Fluo-4 (AID 434977;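 active = calcium signal rise above buffer-control mean plus 5 SD in both duplicates, and also a hit in the primary screen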;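 for activation: plate controls were assay buffer for no effect and maximal serotonin response for full effect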). Particulars: Fluo-4 calcium flux, at 10 µM; stronger effect = higher value.
Assay [13] can be described thus: serotonin-gated TRPC4 signal block – cell-based, second counter screen, HEK293 TRPC4/5HT1a, Fluo-4, counter-screen for TRPC4 inhibitor project, confirmation (AID 434978;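 active = primary screen active whose calcium signal fell more than 3 SD beyond the full-serotonin control mean in both duplicate plates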;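 note: serotonin given first at submaximal then at maximal dose after compound preincubation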). Particulars: Fluo-4 calcium flux, at 10 µM, serotonin added to trigger calcium flux; stronger effect = higher value. For orientation: Counterscreens check selectivity or assay interference.
The subject of assay [14] is TRPC4 (mouse), co-expressed with 5HT1a in HEK293. Nature of the assay: enhancement of serotonin-evoked TRPC4 response – cell-based, second counter screen, HEK293 TRPC4/5HT1a, Fluo-4, counter-screen for TRPC4 potentiator project, confirmation (AID 434979;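 active = signal rise over 3 SD above mean of control wells given weak agonist, in both repeats and first screen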). Particulars: Fluo-4 calcium flux, at 10 µM, serotonin added at its EC20 dose; stronger effect = higher value.
A short description of assay [15]: nonspecific calcium rise without TRPC4 – cell-based, HEK293 mu-opioid receptor line, counter-screen for TRPC4 activator project, confirmation (AID 449723;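 active = hit in primary screen, with calcium signal over 5 SD above buffer well mean in both duplicates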;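 note: counter screen cells carry the mu-opioid receptor alone and lack TRPC4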). The following applies: HEK293 mu-opioid cells, Fluo-4 calcium fluorescence, at 10 µM; stronger effect = higher value.
A short description of assay [16]: nonspecific potentiation of DAMGO calcium response – cell-based, HEK293 mu-opioid receptor line, counter-screen for TRPC4 allosteric potentiator project, confirmation (AID 449724;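 active = calcium signal rise more than 3 SD above the low-dose agonist control mean, in both duplicate plates and the primary screen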). The following applies: HEK293 mu-opioid receptor cells, Fluo-4 calcium flux, at 10 µM, compound added before EC20 DAMGO stimulus; stronger effect = higher value.
Assay [17] addresses Short transient receptor potential channel 4 (Mus musculus) (UniProt Q9QUQ5). Description: potentiation of DAMGO-evoked TRPC4 calcium signal – cell-based, HEK293 TRPC4/mu-opioid, Fluo-4 calcium, EC20 DAMGO, dose response (AID 434941;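 active = earlier screen potentiator hit that boosts the TRPC4 ion channel at some dose, with a dose response; inactive = no potentiation, no dose response, or not a prior hit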;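 note: calcium entry triggered by an EC20 dose of DAMGO at the co-expressed mu-opioid receptor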).

Sequence of Short transient receptor potential channel 6 (Mus musculus) (Q61143 whole entry, looked up): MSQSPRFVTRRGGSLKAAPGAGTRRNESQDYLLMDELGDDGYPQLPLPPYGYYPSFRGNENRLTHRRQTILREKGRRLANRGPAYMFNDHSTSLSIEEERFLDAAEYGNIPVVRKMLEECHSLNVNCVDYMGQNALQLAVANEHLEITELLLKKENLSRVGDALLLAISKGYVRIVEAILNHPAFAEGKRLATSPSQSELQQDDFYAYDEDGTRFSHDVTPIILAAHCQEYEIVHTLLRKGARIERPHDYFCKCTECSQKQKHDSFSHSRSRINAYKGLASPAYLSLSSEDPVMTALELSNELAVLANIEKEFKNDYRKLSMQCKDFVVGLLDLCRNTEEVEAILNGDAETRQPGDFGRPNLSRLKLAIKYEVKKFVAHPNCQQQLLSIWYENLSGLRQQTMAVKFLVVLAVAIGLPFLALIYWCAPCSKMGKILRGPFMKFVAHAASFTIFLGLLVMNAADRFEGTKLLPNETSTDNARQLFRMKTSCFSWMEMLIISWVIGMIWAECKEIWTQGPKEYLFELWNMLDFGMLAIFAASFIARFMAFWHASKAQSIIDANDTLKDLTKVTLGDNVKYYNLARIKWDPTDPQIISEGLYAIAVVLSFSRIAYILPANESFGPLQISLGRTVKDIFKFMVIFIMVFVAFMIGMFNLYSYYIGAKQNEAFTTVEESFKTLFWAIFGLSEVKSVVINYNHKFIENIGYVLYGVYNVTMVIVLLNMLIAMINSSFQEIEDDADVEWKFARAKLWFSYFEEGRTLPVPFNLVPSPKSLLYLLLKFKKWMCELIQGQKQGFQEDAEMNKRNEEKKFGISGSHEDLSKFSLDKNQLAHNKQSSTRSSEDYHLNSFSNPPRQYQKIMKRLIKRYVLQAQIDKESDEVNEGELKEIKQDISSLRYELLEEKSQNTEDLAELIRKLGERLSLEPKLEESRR
Sequence of Short transient receptor potential channel 4 (Mus musculus) (Q9QUQ5 whole entry, looked up): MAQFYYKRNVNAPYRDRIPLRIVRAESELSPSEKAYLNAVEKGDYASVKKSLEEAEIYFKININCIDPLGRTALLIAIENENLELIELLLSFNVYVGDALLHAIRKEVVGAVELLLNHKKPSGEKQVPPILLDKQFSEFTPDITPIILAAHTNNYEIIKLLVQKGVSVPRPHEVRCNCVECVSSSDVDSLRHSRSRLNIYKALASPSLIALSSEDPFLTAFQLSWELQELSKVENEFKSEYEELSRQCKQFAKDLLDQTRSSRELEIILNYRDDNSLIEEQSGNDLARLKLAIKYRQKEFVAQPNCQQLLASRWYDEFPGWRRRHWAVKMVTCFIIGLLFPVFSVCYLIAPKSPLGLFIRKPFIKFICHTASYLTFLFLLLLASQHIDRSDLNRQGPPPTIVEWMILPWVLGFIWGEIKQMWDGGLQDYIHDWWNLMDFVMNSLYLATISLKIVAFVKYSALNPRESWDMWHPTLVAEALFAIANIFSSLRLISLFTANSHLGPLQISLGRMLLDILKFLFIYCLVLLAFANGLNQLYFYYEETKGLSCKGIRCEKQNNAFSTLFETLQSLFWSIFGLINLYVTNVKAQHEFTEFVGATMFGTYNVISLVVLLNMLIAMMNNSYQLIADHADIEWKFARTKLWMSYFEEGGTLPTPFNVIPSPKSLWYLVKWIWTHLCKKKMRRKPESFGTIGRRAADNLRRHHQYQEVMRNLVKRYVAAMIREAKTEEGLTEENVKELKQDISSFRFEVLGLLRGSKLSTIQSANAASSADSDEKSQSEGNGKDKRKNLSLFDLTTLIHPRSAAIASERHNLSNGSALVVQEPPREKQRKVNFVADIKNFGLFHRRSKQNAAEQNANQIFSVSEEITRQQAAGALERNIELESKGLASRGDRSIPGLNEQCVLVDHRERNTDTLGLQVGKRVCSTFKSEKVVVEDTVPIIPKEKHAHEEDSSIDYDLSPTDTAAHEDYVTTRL

For the molecule `Cc1cc(OCC(=O)N(C(C)C)C(C)C)cc(C)c1Br`, the result in assay [1], in assay [2], in assay [3], in [5], in assay [6] and in assay [7] was inactive. Further, the result in assay [8], in assay [9], in assay [10], in [11], in [12] and in assay [13] was inactive. Further, the outcome in assay [15] and in assay [16] was inactive. For the same molecule, the potentiation was 22% (active) in assay [4] and 31.9% (active) in assay [14].
In the case of `O=C(Cc1cccc(F)c1F)NC1CCCN(Cc2ccc(Cl)cc2)C1` (stereo not drawn), the result in [1], in [2], in assay [3], in assay [4], in [5] and in [6] was inactive. For the same molecule, the outcome in assay [17], in [8], in [9], in [11], in [12] and in assay [13] was inactive. Moreover, the result in assay [14], in assay [15] and in assay [16] was inactive. Besides, the activation in assay [10] is 37.5% (active).
For the molecule `CN(C)CCCN(C(=O)c1ccc(S(=O)(=O)N2CCCCCC2)cc1)c1nc2c(F)cc(F)cc2s1`, the activation in assay [1] is 133% (active). The result in assay [2], in assay [3], in assay [4], in assay [5], in assay [6] and in [17] was inactive. The result in assay [8], in assay [9], in assay [10], in [11], in assay [12] and in [13] was inactive. In addition, the result in [14], in [15] and in [16] was inactive.
For `O=C(Nc1cccc(Cl)c1)c1cnn2cccnc12`, the outcome in assay [1], in [2], in assay [5], in assay [6], in assay [7] and in [8] was inactive. Further, the molecule was classed as inactive in [9], in assay [10], in assay [11], in assay [12], in assay [13] and in assay [15]. Also, the outcome in [16] was inactive. Moreover, the potentiation in [3] is 16% (active); in [4] it was 14% (active); in assay [14] it was 43% (active).
`COc1ccc(/C=N/NC(=O)C2COc3ccccc3O2)cc1OC` (stereo not drawn): the activation in assay [1] is 114% (active); in assay [2], 59% (active); in assay [10] it was 45% (active); in [12], 52.1% (active). Besides, the result in assay [3], in assay [4], in assay [5], in [6], in assay [17] and in assay [8] was inactive. Also, the outcome in [9], in assay [11], in assay [13], in assay [14], in assay [15] and in assay [16] was inactive.
As to `CN(C)CCNc1ccc(Cl)cc1[N+](=O)[O-]`, the outcome in assay [1], in [2], in [3], in assay [4], in assay [5] and in [6] was inactive. In addition, the outcome in assay [7], in assay [8], in assay [9], in assay [10], in assay [11] and in assay [12] was inactive. For the same molecule, the outcome in [13], in [15] and in assay [16] was inactive. Besides, the potentiation in assay [14] was 8.91% (active).
Regarding `O=C(NCc1ccccc1)C1=C[C@H](c2ccc(Br)cc2)C[C@H](OCc2ccc(CO)cc2)O1`, the result in assay [1], in assay [2], in [3], in assay [5], in [6] and in [7] was inactive. The result in [8], in assay [9], in assay [10], in assay [11], in assay [12] and in assay [13] was inactive. Moreover, the outcome in [15] and in assay [16] was inactive. Besides, the potentiation in assay [4] is 35% (active); in [14], 97.6% (active).
As for `CCn1c(O)c(N=NC(=O)c2cccc(S(=O)(=O)N3CCCCC3)c2)c2ccccc21`, the result in [1], in assay [2], in [3], in assay [4], in assay [5] and in assay [6] was inactive. In addition, the result in assay [7], in assay [8], in assay [9], in assay [10], in assay [11] and in assay [12] was inactive. Further, the outcome in assay [13], in [15] and in assay [16] was inactive. Besides, in assay [14], the potentiation is 6.79% (active).
